“And” between values parts separate entries of the source, which are not always exact repeats. Equal entries are not always repeated. Results filed as inconclusive are left out. The source made the active and inactive calls. Calls come from the whole dose curve; as a rule, active = well fitted curve in the direction sought with a large enough effect; inconclusive = small, poorly fitted or top-dose-only effect, or another doubt; inactive = no such curve, though single readings can be large or run the other way.
% is set by controls: 0 for no effect and ±100 for the full control effect; potency is the fitted concentration of half-maximal effect.

A short description of this assay: qHTS Assay for Identifying Gametocytocidal Compounds (AID 743244).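 For max response: actives lower the fluorescent signal which means gametocytes are killed.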 The following applies: P. falciparum 3D7 stage III-V gametocytes, alamarBlue, 72 h; max response: stronger effect = lower value. An excerpt:
Malaria cases and deaths have dropped 50% in 29 countries since 2000 due to the combined effects of long-lasting insecticidal bednets, indoor residual spraying, and artemisinin-based combination therapies (ACTs). This success has raised hopes for malaria eradication and consequently stimulated interest in developing new reagents that block gametocyte transmission such as novel and safe gametocytocidal drugs. However, previous drug development efforts have focused primarily on the asexual parasites that cause symptoms, but not malaria transmission. Consequently, patients can remain infectious for weeks after the clearance of asexual parasites and clinical symptoms. To be transmitted from person to person via a mosquito, the parasites must switch from asexual to sexual development and produce male and female gametocytes. Malaria gametocytes consist of five stages (I, II, III, IV and V). The late stage gametocytes (III, IV and V) are difficult to be cultured in vitro and the long lifespan of mature gametocytes allows them being transmitted from host to mosquitoes unless they are completely eliminated by gametocytocidal agents. To identify gametocytocidal compounds which are capable of killing late stage P. falciparum gametocytes, a high throughput gametocyte viability assay was employed. This assay uses oxidoreduction indicator, alamarBlue, as a general measure of metabolic activity of gametocytes. Within live cells, the nonfluorescent resazurin is reduced to resorufin, a bright red fluorescence dye. Fluorescence decreases upon treatment of gametocytocidal compounds. P. falciparum gametocyte (3D7 strain) was used in this study.
The 1536-well gametocycidal viability assay was based on the previous method of Tanaka et al. Stage III-V gametocytes were tested against three compound libraries, including 4265 compounds from NCGC pharmaceutical collection, 400 from Malaria Box library, and 550 from an internal collection of kinase inhibitors. Briefly, 2.5 ul/well incomplete medium was dispensed into each well of 1,536-well plates using the Multidrop Combi followed by 23 nl compound transferring using the NX-TR Pintool (WAKO Scientific Solutions, San Diego, CA). Then, 2.5 ul/well of gametocytes was dispensed with a seeding density of 20,000 cells/well using the Multidrop Combi. The assay plates were incubated for 72 h at 37C with 5% CO2. After addition of 5 ul/well of 2X AlamarBlue dye (Life Technologies, cat. no. DAL1100), the plates were incubated for 24 h at 37C with 5% CO2 and then were read in a fluorescence detection mode (Ex = 525 nm, Em = 598 nm) on a ViewLux plate reader (PerkinElmer).
A general note: Quantitative high-throughput screening tests each substance at several concentrations.
For the compound `CC(=O)N[C@@H]([C@@H](O)[C@H](O)[C@H](O)CO)[C@@H](O)CC(=O)C(=O)O`, the max response is 14.7% (inactive). The same measure, in the same setting: to `CCCOc1cc(N)ccc1C(=O)OCCN(CC)CC` belongs -20.2% (inactive); to `CC/C(=C(/CC)c1ccc(OP(=O)(O)O)cc1)c1ccc(OP(=O)(O)O)cc1`, -1.73% (inactive). Take `CN=C1C=CC(=C(c2ccc(N(C)C)cc2)c2ccc(N(C)C)cc2)C=C1`: the Potency is 3.55 µM (active). For the compound `O=C(O)CCCC/C=C(\c1ccccc1)c1cccnc1`, the max response is 0.181% (inactive). Take `F[Si-2](F)(F)(F)(F)F`: the max response was 2.76% (inactive). Still for that read-out and setting: next, `CC(C)(C)NCC(O)CSc1nc(-c2ccc(C(N)=O)s2)cs1` (stereo not given): 20.6% (inactive). The same measure, in the same setting: to `CO[C@H]1C[C@H](O[C@H]2[C@H](C)[C@@H](O[C@@H]3O[C@H](C)C[C@H](N(C)C)[C@H]3O)[C@@H](C)C[C@]3(CO3)C(=O)[C@H](C)[C@@H](O)[C@@H](C)[C@@H](C)OC(=O)[C@@H]2C)O[C@@H](C)[C@@H]1O` belongs -2.69% (inactive); to `CC(=O)Nc1ccc(OC(=O)c2ccccc2O)cc1`, -4.48% (inactive).

As for `NS(=O)(=O)c1cc2c(cc1Cl)NC(Cc1ccccc1)NS2(=O)=O` (stereo not given), the max response is 18.5% (inactive). On the same count and under the same terms, to `C=CCOc1ccc(CC(=O)O)cc1Cl` belongs 22.7% (inactive). The same measure, in the same setting: to `COc1ccccc1N1CCN(CCCC(=O)c2ccc(F)cc2)CC1` belongs 18% (inactive); to `C=CC1=C(C(=O)O)N2C(=O)[C@@H](NC(=O)/C(=N\O)c3csc(N)n3)[C@H]2SC1` (stereo in doubt), 1.2% (inactive) and 8.54% (inactive); to `CCCOC(=O)c1ccccc1O`, -13% (inactive). On the same count and under the same terms, to `C[C@H](O)CN(C)C` belongs -4.88% (inactive).

With `CCC(C)[C@@H](N)C(=O)O` (stereo not given in full), the max response is -1.27% (inactive). Still for that read-out and setting: to `C[C@@](Cc1ccc(O)c(O)c1)(NN)C(=O)O` belongs -3.47% (inactive); to `CC(=O)[C@@]1(O)CC[C@H]2[C@@H]3C=C(Cl)C4=CC(=O)[C@@H]5C[C@@H]5[C@]4(C)[C@H]3CC[C@@]21C`, 3.29% (inactive); to `CC(C)C1=CC2=CC[C@@H]3[C@](C)(CCC[C@@]3(C)C(=O)O)[C@H]2CC1`, -5.77% (inactive).

Turning to `CCCCCCCCCCCCCCCC(=O)OC[C@H](COP(=O)([O-])OCC[N+](C)(C)C)OC(=O)CCCCCCCCCCCCCCC`, the max response was 1.23% (inactive). The same measure, in the same setting: to `OCC1(CO)COC(C(Cl)(Cl)Cl)OC1` belongs 24.4% (inactive); to `CC(C)(CO)[C@@H](O)C(=O)NCCC(=O)NCCSSCCNC(=O)CCNC(=O)[C@H](O)C(C)(C)CO`, 8.29% (inactive); to `CCC(Cc1c(I)cc(I)c(O)c1I)C(=O)O` (stereo not given), 11.2% (inactive). Same read-out and setting: to `O=C1C2CC3CC1CC(O)(C3)C2` belongs 6.58% (inactive); to `CCN(CC)CCOC[C@H]1O[C@@H](O)[C@H](OCCN(CC)CC)[C@@H](O)[C@@H]1O`, 6.01% (inactive); to `C=CC[N+]1([C@H]2C[C@H]3[C@@H]4CC[C@H]5C[C@H](O)[C@@H](N6CCOCC6)C[C@]5(C)[C@H]4CC[C@]3(C)[C@H]2OC(C)=O)CCCC1`, -0.733% (inactive). `CCCCCCCCCCCCCCCCCC(=O)OC[C@@H](O)[C@H]1OC[C@H](O)[C@H]1O`: the max response was -8.87% (inactive). On the same count and under the same terms, to `NCC[C@H](O)C(=O)N[C@@H]1C[C@H](N)[C@@H](O[C@H]2O[C@H](CN)CC[C@H]2N)[C@H](O)[C@H]1O[C@H]1O[C@H](CO)[C@@H](O)[C@H](N)[C@H]1O` belongs -1.8% (inactive). Same read-out and setting: next, `CC(=O)Nc1c(I)c(C(=O)N[C@H]2C(O)O[C@H](CO)[C@@H](O)[C@@H]2O)c(I)c(N(C)C(C)=O)c1I` (stereo not given in full): 5.57% (inactive). In the case of H-RKDVY-OH, the max response was -13.7% (inactive). With `O=C1[O][Bi][O]c2ccccc21`, the max response is 14.5% (inactive). For `CN[C@H](CC(C)C)C(=O)N[C@H]1C(=O)N[C@@H](CC(N)=O)C(=O)N[C@H]2C(=O)N[C@H]3C(=O)N[C@H](C(=O)N[C@@H](C(=O)O)c4cc(O)cc(O)c4-c4cc3ccc4O)[C@H](O)c3ccc(c(Cl)c3)Oc3cc2cc(c3O[C@@H]2O[C@H](CO)[C@@H](O)[C@H](O)[C@H]2O[C@H]2C[C@](C)(N)C(O)[C@H](C)O2)Oc2ccc(cc2Cl)[C@H]1O` (stereo not given in full), the max response was 3.65% (inactive) and -0.964% (inactive). On to `C=CC(=O)O`, for which the max response is -1.82% (inactive). On the same count and under the same terms, to `NC(N)=NCC1COC2(CCCCC2)O1` (stereo not given) belongs 9.74% (inactive); to `CCCCCCCCCCCCCCCCCCCCCC(=O)Nc1ccn([C@@H]2O[C@H](CO)[C@@H](O)[C@@H]2O)c(=O)n1`, -10.3% (inactive). On the same count and under the same terms, to `CCCc1nc(C(C)(C)O)c(C(=O)OCc2oc(=O)oc2C)n1Cc1ccc(-c2ccccc2-c2nn[nH]n2)cc1` belongs 48.2% (inactive); to `O=P(O)(O)CP(=O)(O)O`, -3.27% (inactive).

For `C(=C\c1ccncc1)/c1ccccc1`, the max response is 1.05% (inactive) and -0.436% (inactive). Same read-out and setting: to `CC(C)CCC[C@@H](C)[C@H]1CC(=O)C2=C3CC[C@H]4C[C@@H](O)CC[C@]4(C)[C@H]3CC[C@@]21C` belongs 5.28% (inactive); to `COc1ccc(-c2noc(CC(=O)O)c2-c2ccc(OC)cc2)cc1`, 49.9% (inactive).

The values above are taken from PubChem BioAssay (NCATS).
